Results with a measured potency or affinity are listed apart. A number with no mark means an inactive call.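 Rule for the calls: active = growth signal falls, with fitted half-maximal dose at most ten times the top valid dose; inconclusive = flat curve with a partial drop, or a poorly fitting curve; inactive = the rest, including compounds that raise signal.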

The nature of this assay: single-agent toxicity toward C. albicans – CaCi-2 strain, no fluconazole, dry powder, set 4, counter-screen for reversing antifungal drug resistance, dose response (AID 488932). The following applies: C. albicans CaCi-2 (fluconazole-resistant clinical isolate) growth, Alamar Blue, 48 h; series mostly up to 26 µM; activity change, negative = inhibition: at the top concentration.
As for `O=C(c1ccc(F)cc1)N1CCN(c2ccnc3cc(Cl)ccc23)CC1`, the “activity change, negative = inhibition” value is 20.7%. Take `O=S(=O)(c1ccc(Cl)cc1)N1CCN(c2ccnc3cc(Cl)ccc23)CC1`: the “activity change, negative = inhibition” value is 35%. Consider `O=C(c1ccc(Cl)cc1)N1CCN(c2ncnc3ccccc23)CC1`, for which the “activity change, negative = inhibition” value is -21.6%.

On to `O=C(c1ccc(Cl)cc1)N1CCN(c2ncccn2)CC1`, for which the “activity change, negative = inhibition” value was 15.2%. The same measure for `O=C(c1cccs1)N1CCN(c2ccnc3cc(Cl)ccc23)CC1`: -16% [at 12 µM].
